For 38 compounds, CPE inhibition results are on record in PubChem BioAssay AID651640 (Broad Institute, 2012).

Screen size: about 350,000 compounds; about 6,000 (1.7%) were called active. About 5% were inconclusive and are not listed. No stated cut-off is given here; in the data, active means CPE inhibition above about 20% (passing the limit was not always enough); inconclusive means no clear call, values can overlap the other calls; tested in BHK-21 cells. The sample as a whole holds a higher share of actives than the screen did.

The assay can be described thus: inhibitors of DENV2 cytopathic effect, primary screen, cell-based, plate reader, single concentration (AID 651640).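 Further: 0% = median of neutral control wells and 100% = median of positive control wells.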 The following applies: DENV2-infected cells, cytopathic effect rescue, at 9.99 µM, hits give high values. In general terms: Damage to the host cells serves as the signal in cytopathic effect assays.
Turning to `C[C@@H]1CN([C@H](C)CO)C(=O)c2cc(C3=CCCC3)cnc2O[C@H]1CN(C)C`, the CPE inhibition is 0.588% (inactive).
Under `COc1ccc(C[C@H]2CN3C(=NC[C@H]3C)N2CCNC(=O)CCC2CCCCC2)cc1` stands -4.48% (inactive); under `CCO[C@H]1OC(C(=O)O)=C[C@@H](C2CCCCC2)[C@@H]1CCCO`, 45.4% (active); under `CCCNC(=O)N1[C@@H](C#N)[C@H](c2ccc(-c3ccc(C(=O)N(C)C)cc3)cc2)[C@@H]1CO`, -5.96% (inactive).
For `CN1C(=O)c2cc(NC(=O)c3cccs3)ccc2OC[C@H]2O[C@@H](CC(=O)NCC3CC3)CC[C@@H]21` the value was -3.31% (inactive).
Under `Cc1noc(C)c1S(=O)(=O)N(C)C[C@@H]1OCCCC[C@H](C)Oc2ccc(NC(=O)Nc3ccc4c(c3)OCO4)cc2C(=O)N([C@H](C)CO)C[C@@H]1C` stands -3.84% (inactive); under `O=C(C[C@@H]1C[C@H]2c3cc(NS(=O)(=O)c4ccc(F)cc4)ccc3O[C@H]2[C@H](CO)O1)NC1CCCC1`, -5.59% (inactive).
As for `CO[C@@H]1CN(C)C(=O)c2cc(NC(=O)c3cc(C)on3)ccc2OC[C@@H](C)N(C(C)=O)C[C@@H]1C`, the CPE inhibition was 5.53% (inactive).
Under `C[C@H](CO)N1C[C@H](C)[C@H](CN(C)S(=O)(=O)c2cn(C)cn2)Oc2ccc(N(C)C)cc2C1=O` stands 6.45% (inactive); under `Cc1cccc(S(=O)(=O)N2CC[C@@H]3[C@H]2c2cc(C#Cc4ccc(F)cc4)ccc2N[C@@H]3CO)c1`, 65.6% (active); under `C[C@H]1CN([C@@H](C)CO)S(=O)(=O)c2ccc(-c3ccncc3)cc2O[C@H]1CN(C)S(C)(=O)=O`, 8.89% (inactive).
For the compound `C[C@H](CO)N1C[C@H](C)[C@H](CN(C)Cc2ccncc2)Oc2ncc(C#Cc3cccc(F)c3)cc2C1=O`, the CPE inhibition was 13.5% (inactive).
Under `C/C=C/c1ccc([C@@H]2[C@H](CO)N(CC3CCOCC3)C23CN(S(=O)(=O)CC)C3)cc1` stands 73.3% (active); under `CN1c2ccc(Br)cc2[C@H]2[C@H](CCN2S(=O)(=O)c2ccc(F)cc2)[C@@H]1CO`, 0.0605% (inactive).
Under `COc1ccc(-c2cc(NC=O)c3ncc(-c4ccccc4)n3c2)cc1OC` stands 8.91% (inactive); under `O=C(Nc1ccccc1F)N1CCCCN2[C@H](CO)[C@@H](c3ccc(-c4cccnc4)cc3)[C@H]2C1`, 5.39% (inactive); under `CC(C)C#Cc1ccc([C@H]2[C@H](CO)N3CCCCN(C(=O)c4ccc(F)cc4)C[C@@H]23)cc1`, 10.5% (inactive).
For `C[C@H]1CN([C@@H](C)CO)C(=O)c2cccc(NC(=O)NC3CCCCC3)c2O[C@H]1CN(C)CC1CCCCC1` the value was 30.3% (active); for `C[C@H](NC(=O)C[C@H]1CC[C@H]2[C@@H](COC[C@H](O)CN2C(=O)Nc2cc(Cl)cc(Cl)c2)O1)c1ccccc1`, -1.1% (inactive); for `CCN1CCN(CC(=O)c2cc(OC)c(OC)c(OC)c2)CC1`, -1.76% (inactive).
For the compound `Cc1c(C(=O)NCCN2C(=O)S/C(=C\c3cccs3)C2=O)cccc1[N+](=O)[O-]`, the CPE inhibition was 27% (active).
Regarding `Cc1cccc(C)c1NC(=O)CNC(=O)c1ccc(N2CCOCC2)c([N+](=O)[O-])c1`, the CPE inhibition is -8.12% (inactive).
Under `CN1C(=O)c2cc(NC(=O)C3CCCC3)ccc2OC[C@@H]2O[C@@H](CC(=O)NCCc3ccncc3)CC[C@@H]21` stands 26.3% (active); under `COc1ccccc1CNC(=O)C[C@@H]1C[C@@H]2c3cc(NC(=O)C4CCOCC4)ccc3O[C@@H]2[C@@H](CO)O1`, 2.24% (inactive); under `CCC(=O)N1C[C@@H](C)[C@@H](OC)CN(C)C(=O)c2ccc(NC(=O)C3CCCCC3)cc2OC[C@@H]1C`, -0.243% (inactive).
Take `C[C@@H]1CN([C@H](C)CO)C(=O)c2cc(NC(=O)c3ccccc3)ccc2O[C@@H](C)CCCCO[C@H]1CN(C)S(=O)(=O)c1ccccc1`: the CPE inhibition was -7.35% (inactive).
`COc1ccc(S(=O)(=O)N(C)C[C@H]2OCCCC[C@@H](C)Oc3ccc(NC(=O)c4ccncc4)cc3C(=O)N([C@H](C)CO)C[C@@H]2C)cc1`: the CPE inhibition was -4.42% (inactive).
For `COc1ccc(CNC(=O)COC(=O)CCS(=O)(=O)c2ccc(C)cc2)cc1OC` the value was -2.46% (inactive); for `COc1ccc2c3c(n(C)c2c1)[C@@H](CO)N(C(=O)Nc1ccc(F)cc1)CC31CN(C(=O)NC(C)C)C1`, -3.42% (inactive); for `O=C(C[C@@H]1CC[C@@H]2[C@H](COC[C@H](O)CN2C(=O)c2ccc3c(c2)OCO3)O1)NC1CCCC1`, -0.397% (inactive).
For the compound `Cc1c(C(=O)NCCCc2ccccc2)cccc1[N+](=O)[O-]`, the CPE inhibition was 4.47% (inactive).
For `COc1ccc(S(=O)(=O)N(C)C[C@H]2Oc3ccc(NC(=O)CCC(F)(F)F)cc3CC(=O)N([C@H](C)CO)C[C@@H]2C)cc1` the value was 15.8% (inactive).
Consider `CO[C@@H]1CN(C)C(=O)c2cc(NC(=O)C3CC3)ccc2OC[C@@H](C)N(Cc2ccc(F)cc2)C[C@@H]1C`, for which the CPE inhibition was 3.49% (inactive).
For `O=C(C[C@H]1CC[C@H]2[C@@H](COC[C@H](O)CN2CCC(F)(F)F)O1)N1CCC(Cc2ccccc2)CC1` the value was 0.858% (inactive); for `COC(=O)c1c(-c2ccc(OC)cc2)c2c(c3c4cc(OC)ccc4n(S(=O)(=O)c4ccc(F)cc4)c13)C(=O)N(C)C2`, 44.7% (active).
Consider `Cc1ccccc1OCCC(=O)OCC(=O)NCCc1ccc(S(N)(=O)=O)cc1`, for which the CPE inhibition is 47.5% (active).
Under `C[C@H]1CN([C@@H](C)CO)C(=O)c2cc(Br)cnc2O[C@@H]1CN(C)C(=O)c1ccccc1F` stands 2.37% (inactive); under `C[C@H]1CN([C@@H](C)CO)C(=O)c2cc(/C=C/c3ccccc3)cnc2O[C@H]1CN(C)Cc1cccc(C(=O)O)c1`, -8.76% (inactive).
